Holding throughout (assay): NCI-60 one-dose screen, 48 h (100 = growth as untreated, 0 = no growth, -100 = all killed)
What all share (settings): 10 µM unless noted

The subject of assay [1] is T-47D breast.
Assay [2] concerns BT-549 breast.
Assay [3] deals with MDA-MB-435 melanoma.
The test system of assay [4] is MCF7 breast.
For assay [5], the system named is HCT-116 colon.
Assay [6] deals with HCC-2998 colon.
The subject of assay [7] is KM12 colon.
Assay [8] has as its system SW-620 colon.

The values that follow come from PubChem BioAssay (NCI).

The panel holds about 83,000 compounds, 20% with a hit somewhere; the sample as a whole holds those more often.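 Activity criterion: percent growth below 10, measured after cells in 96-well plates were exposed to a single compound concentration for 48 hours.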 Values without a mark were called inactive. Calls of active or inactive are those of the source.

Regarding `CCOC(=O)c1c(O)cc(-c2ccccc2)cc1-c1sc(N(C)Cc2ccccc2)nc1Cl`, the growth in assay [1] was 93.5%; in assay [2] it was 42.7%; in assay [3], 101%; in assay [4] it was 94%; in assay [5], -85.6% (active); in assay [6], 103%. For the same molecule, the growth in assay [7] is 104%.
With `Cc1ccc(Nc2cc(=S)nc(N)[nH]2)cc1C`, the growth in assay [1] is 89.2%; in assay [2], 95.9%; in assay [3], 103%; in assay [8], 96.7%; in assay [4] it was 88.5%; in assay [5], 90.1%. In assay [7], the growth is 102%.
`CCCCCCc1nc2nc(Cl)c(Cl)nc2[nH]1`: the growth was 22.7% in assay [1]; 66.5% in assay [2]; 61.9% in assay [3]; 87.6% in assay [8]; 64.4% in assay [4]; 57.1% in assay [5]. In addition, the growth in assay [6] was 61.3%; in assay [7], 47.6%.
Turning to `N#CC1=C(N)Oc2c(ccc3ccccc23)C1c1ccc([N+](=O)[O-])cc1` (stereo not drawn), the growth in assay [1] is 74.6%; in assay [2] it was 83.1%; in assay [3], 6.07% (active); in assay [4] it was 51.8%; in assay [5], 68.8%; in assay [6], 85.9%. The growth in assay [7] was 50.4%.
Take `O=C(Nc1cccc(Cl)c1)c1cc(Cl)ccc1O`: the growth in assay [1] is -11.9% (active); in assay [2], -6.47% (active); in assay [3], 5.73% (active); in assay [8] it was 6.44% (active); in assay [4], 4.21% (active); in assay [5] it was 6.01% (active). For the same molecule, the growth in assay [7] is 5.13% (active).
Take `COc1ccc(C2=C(c3ccccc3)c3ccc(OC(C)=O)cc3OC2(C)C)cc1`: the growth was 83.9% in assay [1]; 140% in assay [2]; 80.5% in assay [3]; 82.1% in assay [8]; 93.9% in assay [4]; 88.9% in assay [5]. The growth was 86.5% in assay [6] and 52.7% in assay [7].
For `O=C(CN1CCOCC1)Nc1ccc2ncnc(Nc3ccc(OCc4cccc(F)c4)c(Cl)c3)c2c1`, the growth is 18.5% in assay [1]; 70.8% in assay [2]; 72.1% in assay [3]; 54.7% in assay [4]; 64.5% in assay [5]; 88.6% in assay [6].
Turning to `CN1CCN(c2ccc3nc(-c4cc(C(C)(C)C)c(O)c(C(C)(C)C)c4)[nH]c3c2)CC1`, the growth was 63.2% in assay [1]; 98.2% in assay [2]; 0.049% (active) in assay [3]; 35.6% in assay [4]; 23.3% in assay [5]; 25.2% in assay [6]. Also, in assay [7], the growth is 16.9%.
For `CC(=O)c1cc2c(N)c(C(=O)Nc3cncc4ccccc34)sc2nc1C`, the growth in assay [1] was 93.8%; in assay [2], 105%; in assay [3] it was 43.6%; in assay [8] it was 103%; in assay [4], 91.6%; in assay [5], 101%. Besides, the growth in assay [6] is 106%; in assay [7], 94.3%.
Regarding `c1ccc(-c2nnc(Nc3ccc4c(c3)OCCO4)o2)c(NCc2ccncc2)c1`, the growth in assay [1] was 52.7%; in assay [2], -15.1% (active); in assay [3], -34.6% (active); in assay [4], 20%; in assay [5], 4.92% (active); in assay [6], -22.3% (active). Also, in assay [7], the growth is -38.3% (active).
As to `CCCOc1nc(SCCC)nc2c1cnn2-c1ccccc1`, the growth in assay [1] is 115%; in assay [3], 104%; in assay [8], 103%; in assay [4], 101%; in assay [5], 105%; in assay [6], 99.6%. For the same molecule, the growth in assay [7] was 105%.
Consider `N#CSCC1CC(O)(c2ccccc2)C(c2ccccc2)C(c2ccc(F)cc2)O1` (stereo not drawn), for which the growth in assay [1] was 9.18% (active); in assay [2] it was 5.69% (active); in assay [3], -0.166% (active); in assay [4], 5.64% (active); in assay [5], -63.9% (active); in assay [6] it was 74.8%. Also, the growth in assay [7] is 4.67% (active).
For `O=C1Nc2c(ccc(Cl)c2Cl)/C1=C/c1ccc(F)cc1`, the growth in assay [1] is 71.2%; in assay [2], 99.8%; in assay [3], 99.1%; in assay [4], 37.7%; in assay [5], 84.4%; in assay [6] it was 58.1%. The growth in assay [7] is 85.2%.
Turning to `c1ccc(-c2nn(-c3ccccc3)[n+](-c3cccc4ccccc34)n2)cc1`, the growth in assay [1] was 25%; in assay [2], 13.4%; in assay [3] it was -50.3% (active); in assay [4] it was 11.7%; in assay [5], 7.65% (active); in assay [6], 20.8%. In addition, the growth in assay [7] is 10.1%.
In the case of `NC(=O)CN1CCN(c2ccccc2Cl)CC1`, the growth in assay [1] is 96.9%; in assay [2], 99.2%; in assay [3] it was 103%; in assay [4], 102%; in assay [5], 100%; in assay [6], 101%. Moreover, the growth in assay [7] was 109%.
Turning to `Cn1c(COC(=O)NCCN2CCOCC2)nc2c(N3CCOCC3)nc(-c3ccccc3)nc21`, the growth in assay [1] is -28.9% (active); in assay [2], -66.4% (active); in assay [3], -87.4% (active); in assay [4], -59% (active); in assay [5], -80.9% (active); in assay [6], -53.8% (active). Further, the growth in assay [7] was -5.33% (active).
For the molecule `CCCNC(=O)Oc1ccc(/C(=C(\C)c2ccccc2)c2ccc(OCCN3CCCCC3)cc2)cc1`, the growth in assay [1] was 38.7%; in assay [2], 69.8%; in assay [3], 78.8%; in assay [4], 27.9%; in assay [5], 46.5%; in assay [6], 86.9%. Also, the growth in assay [7] is 58.9%.
Turning to `O=C(/C=C/c1ccc[nH]1)c1ccc(-n2ccc(C(F)(F)F)n2)cc1`, the growth is 94.7% in assay [1]; -45.3% (active) in assay [2]; 99.5% in assay [3]; 72.2% in assay [4]; 87.3% in assay [5]; 54.7% in assay [6]. Also, the growth in assay [7] is 1.59% (active).
